Compound activity from PubChem.
Shown are actives, neighbours in structure and some others; about 12% of the full set was active somewhere.
PI5P4Ka inh: inhibitors of human PI5P4K alpha; PI5P4Kalpha enzyme, ADP-Glo luminescence, 60 min; active compounds read low; max response, %; P48426; AID 652105; hit rate 1.2% among 330,000; active = max response of -50% or lower; inconclusive = between -30% and -50%; inactive = -30% or higher; also: value at the top dose of about 77 µM
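qHTS, 1536-well: enzyme/substrate mix, compound by pin tool, 5 microM ATP final; RT 60 min; ADP-Glo reagents 1 (45 min) then 2 (30 min); luminescence.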
G9a block: blocks human histone lysine methyltransferase G9a; G9a H3K9 monomethylation, AlphaScreen, 2 h; Q96KQ7; Potency, µM (series often up to 102 µM), hits mostly inhibitors; hit rate 8.8% among 350,000; AID 504332; also: nearly all actives have a fitted effect of over 75% in size
Target sequence (Q96KQ7 913-1193 limits assumed): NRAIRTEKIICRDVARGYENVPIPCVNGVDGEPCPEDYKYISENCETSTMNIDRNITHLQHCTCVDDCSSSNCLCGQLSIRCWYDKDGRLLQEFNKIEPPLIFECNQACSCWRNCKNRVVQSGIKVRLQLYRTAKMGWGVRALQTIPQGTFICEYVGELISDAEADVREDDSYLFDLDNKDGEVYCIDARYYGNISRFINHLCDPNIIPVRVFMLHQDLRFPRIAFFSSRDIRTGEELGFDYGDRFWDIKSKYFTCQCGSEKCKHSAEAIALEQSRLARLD
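G9a (20 nM) was preincubated 15 min with compound, then reacted 2 h at room temperature with 500 nM biotin-H3K9 peptide and 20 µM SAM. Monomethyl-H3K9 detected by AlphaScreen using anti-H3K9me1 antibody.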
PLK1 PBD block: inhibitors of human PLK1 polo-box domain binding. P53350. Plk1 PBD binding of FITC phosphopeptide, fluorescence polarization. hit rate 2.8% among 360,000. AID 720504. Potency, µM, most hits filed as inhibitors; also: series mostly up to about 57 µM; nearly all actives have a fitted effect of over 65% in size
HP1b binding inh: HP1-beta chromodomain-methylated histone interaction inhibition; P83916; AlphaScreen HP1-beta / biotin-H3K9me3 peptide binding; Potency, µM (doses to about 114 µM), most hits filed as inhibitors; hit rate 0.56% among 390,000; AID 540317; also: nearly all actives have a fitted effect of over 70% in size
Target sequence (P83916 whole entry, looked up): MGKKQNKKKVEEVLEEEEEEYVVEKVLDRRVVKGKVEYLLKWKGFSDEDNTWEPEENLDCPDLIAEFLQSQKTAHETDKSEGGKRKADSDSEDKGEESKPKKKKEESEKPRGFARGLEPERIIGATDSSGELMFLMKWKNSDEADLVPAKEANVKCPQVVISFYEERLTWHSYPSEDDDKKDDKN
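HP1-beta protein (50 nM final) preincubated 30 min at room temperature with biotinylated H3(1-18)K9me3 peptide (50 nM) in PBS pH 7.4, 0.01% Tween-20, then compound added for 30 min. AlphaScreen streptavidin donor/nickel chelate acceptor beads (10 ug/mL final), 30 min dark, luminescence read.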
BAZ2B inh: inhibitors of human BAZ2B bromodomain | hit rate 4.4% among 360,000 | AID 504333 | AlphaScreen BAZ2B-H3K14Ac peptide displacement | Potency, µM (series often up to 114 µM), hits mostly inhibitors; also: nearly all actives have a fitted effect of over 60% in size
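AlphaScreen luminescence quantifies BAZ2B engagement of H3K14Ac peptide; the protein and biotinylated peptide are both at 50 nM final, buffer PBS pH 7.4 with 0.01% Tween-20, all steps at room temperature.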
JMJD2A Tudor: JMJD2A Tudor domain (human) inhibition | O75164 | AlphaScreen JMJD2A-Tudor / H3K4me3 peptide binding | Potency, µM (titrated, usually from 114 µM), most hits filed as inhibitors | hit rate 4.4% among 390,000 | AID 504339; also: nearly all actives have a fitted effect of over 50% in size
Each line names hits and unclear results; the compound was inactive in the other large screens; ! = repeats disagree. Unless noted, calls follow the shape of the dose curve; as a rule, active = well fitted curve in the direction sought with a large enough effect; inconclusive = small, poorly fitted or top-dose-only effect, or another doubt; inactive = no such curve, though single readings can be large; an effect the other way counts as inactive or inconclusive.

COc1ccc(NC(=O)N2CCC3(CC2)CCN(C(=O)Oc2ccccc2)CC3)cc1	none (no result: PI5P4Ka inh, PLK1 PBD block, HP1b binding inh, BAZ2B inh, JMJD2A Tudor)
Cn1cc(/C=C(\C(=O)O)C(C(=O)O)=C2CCCCC2)c2ccccc21	G9a block 32µM, PLK1 PBD block 15µM, BAZ2B inh inconclusive, JMJD2A Tudor inconclusive
NC(=O)c1cc([N+](=O)[O-])cc([N+](=O)[O-])c1	none (no result: BAZ2B inh)
C[N+]1(C)[C@@H]2CC(OC(=O)[C@@H](CO)c3ccccc3)C[C@@H]1[C@H]1O[C@H]12 (some centres undefined)	none (no result: PI5P4Ka inh, PLK1 PBD block, HP1b binding inh, BAZ2B inh, JMJD2A Tudor)
NC(=O)CI	G9a block 2.38µM (no result: PI5P4Ka inh, PLK1 PBD block, HP1b binding inh, BAZ2B inh, JMJD2A Tudor)
CN1C(=O)C(=Cc2cccnc2)C(=O)N(C)C1=O	PLK1 PBD block 16.8µM (no result: G9a block)
C=CCn1c(=O)c(C=Nc2cccc([N+](=O)[O-])c2)c(O)n(CCCC)c1=O	PI5P4Ka inh inconclusive, G9a block 71µM, JMJD2A Tudor inconclusive
COC(=O)c1ccc(N2CCN(C)CC2)c([N+](=O)[O-])c1	none
O=c1[nH]c(=O)n(Cc2ccc(F)cc2)c(O)c1C=NCCN1CCCCC1	none (no result: PI5P4Ka inh)
COc1cc(C(=O)N2C[C@H]3C[C@@H](C2)c2cccc(=O)n2C3)cc(OC)c1OC	none
C[C@H](NC(=O)[C@@H](N)Cc1ccc(O)cc1)C(=O)N[C@@H](Cc1ccccc1)C(=O)NCC(=O)N[C@@H](Cc1ccc(O)cc1)C(=O)N1CCC[C@H]1C(=O)N[C@@H](CO)C(N)=O	none (no result: PI5P4Ka inh, PLK1 PBD block, HP1b binding inh, BAZ2B inh, JMJD2A Tudor)
Cc1[nH]c2ccccc2c1C1=CCNCC1	G9a block 50µM, BAZ2B inh inconclusive, JMJD2A Tudor inconclusive (no result: PI5P4Ka inh)
Oc1c(Cl)c(Cl)c(Cl)c(Cl)c1Cl	PI5P4Ka inh inconclusive, PLK1 PBD block 27µM, JMJD2A Tudor 56µM (no result: G9a block, BAZ2B inh)
O=c1[nH]c(O)c(C=Nc2ccccc2Sc2ccccc2)c(=O)[nH]1	G9a block inconclusive
O=c1cccc2n1CC1CC2CN(Cc2c(F)cccc2Cl)C1 (centres undefined)	G9a block 44.7µM, BAZ2B inh inconclusive, JMJD2A Tudor 56.2µM
CCOC(=O)c1ccc(NC(=O)CSc2cc(=O)n(CC)c3ccccc23)cc1	G9a block inconclusive (no result: PI5P4Ka inh, PLK1 PBD block)
CCCN(CCC)[C@@H]1CCc2c(F)ccc(O)c2C1	G9a block 50µM (no result: PI5P4Ka inh, PLK1 PBD block, HP1b binding inh, BAZ2B inh, JMJD2A Tudor)
CN1C(=O)C(=Cc2ccc(N3CCCCCC3)cc2)C(=O)N(C)C1=O	PLK1 PBD block 1.5µM (no result: G9a block)
CCn1c(CN2CCN(C)CC2)nc2ccccc21	JMJD2A Tudor inconclusive (no result: PI5P4Ka inh, PLK1 PBD block)
O=C(COc1ccccc1/C=C1/NC(=O)NC1=O)Nc1ccccc1	PI5P4Ka inh inconclusive, G9a block inconclusive, PLK1 PBD block 3.36µM
CCCN(CCC)C1CCc2cccc(O)c2C1 (centres undefined)	G9a block 24µM! (no result: BAZ2B inh)
CN[C@@H]1C[C@@]2(C)O[C@@H]([C@@H]1OC)n1c3ccccc3c3c4c(c5c6ccccc6n2c5c31)C(=O)NC4	none (no result: PI5P4Ka inh, PLK1 PBD block, HP1b binding inh, BAZ2B inh, JMJD2A Tudor)
CN1C(=O)NC(=O)[C@]2(Cc3ccccc3N3CCN(c4ccccc4)CC32)C1=O (some centres undefined)	G9a block 3.2µM (no result: PI5P4Ka inh)
COc1ccc2c(c1)CCc1c(C(=O)Nc3c(C)nn(Cc4ccccc4C)c3C)noc1-2	G9a block inconclusive (no result: PI5P4Ka inh, PLK1 PBD block)
CCOc1cccc(OCC)c2c(C)[n+](CC3CCCO3)c(C)c1-2 (centres undefined)	G9a block inconclusive, BAZ2B inh 25µM, JMJD2A Tudor 35µM
COCCN1C(=O)NC(=O)/C(=C\c2ccc(F)cc2)C1=O	G9a block inconclusive, PLK1 PBD block 13.4µM
O=C(c1ccc2nc(-c3ccco3)c(-c3ccco3)nc2c1)N1CCC2(CC1)OCCO2	G9a block inconclusive, BAZ2B inh 56.2µM, JMJD2A Tudor 89.1µM
O=Nc1c(-c2ccccc2)n(O)[n+]([O-])c1-c1ccccc1	PLK1 PBD block inconclusive (no result: G9a block, HP1b binding inh, BAZ2B inh, JMJD2A Tudor)
COc1ccc2c(c1)C13CCCCC1C(C2)N(C)CC3 (centres undefined)	none (no result: PI5P4Ka inh, PLK1 PBD block, HP1b binding inh, BAZ2B inh, JMJD2A Tudor)
